# Results published in publication PMC5540273 (PLoS ONE, 2017).
# Assays:
# Details in all cases: concentration: 1 μM, replicates: in singlicate; n = 1
# PDPK1 = system: PDPK1
# PFTAIRE2 = system: PFTAIRE2
# PFTK1 = system: T1, PFTK1
# T1 construct: gene CDK14
# PHKG1 = system: PHKG1
# PHKG2 = system: PHKG2
# PIK3C2B = system: PIK3C2B
# PIK3C2G = system: PIK3C2G
# PIK3CA = system: PIK3CA
# PIK3CB = system: PIK3CB
# PIK3CD = system: PIK3CD
# 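Note: KINOMEscan kinase panel screen.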
SMILES,%Inh (PDPK1),%Inh (PFTAIRE2),%Inh (PFTK1),%Inh (PHKG1),%Inh (PHKG2),%Inh (PIK3C2B),%Inh (PIK3C2G),%Inh (PIK3CA),%Inh (PIK3CB),%Inh (PIK3CD)
CN1C(=O)C(Nc2ccccc2)=C(c2ccccc2)C1=O [SB-300079],0%,0%,1%,11%,0%,0%,16%,25%,0%,0%
O=C(NCc1cccs1)c1cc(C(=O)c2c(Cl)cccc2Cl)c[nH]1 [GW823670],0%,0%,55%,2%,0%,0%,0%,0%,0%,0%
O=C(Nc1n[nH]c2cc(-c3ccccc3F)ccc12)C1CC1 [SB-733371],0%,12%,0%,0%,0%,2%,3%,0%,18%,0%
CCC(=O)c1c(-c2ccccc2)c2cc(Cl)ccc2c(=O)n1Cc1cc(S(C)(=O)=O)n(CC(F)F)n1,0%,0%,0%,0%,7%,0%,0%,0%,16%,0%
CN1C(=O)C(Nc2cc(Cl)c(O)c(Cl)c2)=C(c2ccc(Cl)cc2)C1=O [SB-404321],0%,0%,0%,0%,0%,0%,0%,0%,0%,0%
COc1cccc(-n2cnc3c(N)ncnc32)c1 [SKF-97416],0%,0%,0%,34%,0%,0%,34%,21%,32%,54%
COc1cc2nccc(Nc3ccc(OCc4ccc(NC(C)=O)cc4)cc3)c2cc1OC.Cl [GW440135],22%,77%,0%,0%,5%,17%,0%,7%,0%,0%
CCS(=O)(=O)c1ccc(OC)c(Nc2ncc(-c3ccc(F)cc3)o2)c1.Cl [GW591947],0%,9%,1%,0%,0%,0%,0%,0%,0%,0%
COC(=O)c1c(-c2ccccc2)c2cc(Br)ccc2c(=O)n1Cc1ccc(S(C)(=O)=O)cc1,0%,7%,0%,24%,13%,7%,11%,7%,28%,0%
Cn1c(=O)c(F)c(Nc2ccc(I)cc2F)c2c(=O)n(OC[C@H](O)CO)cnc21,21%,2%,0%,23%,0%,0%,0%,0%,0%,0%
CCS(=O)c1ccc(-c2coc3ccc(-c4nnc(C)o4)cc23)cc1 (stereo not shown),0%,0%,9%,0%,0%,0%,15%,0%,32%,12%
COc1cc(Nc2ccnc3ccc(C(F)(F)F)cc23)cc(OC)c1OC [GW577382],32%,8%,0%,3%,0%,0%,0%,0%,0%,0%
COc1cc(OC)cc(-c2cc3cnc(N)nc3nc2NC(=O)NC(C)(C)C)c1,0%,0%,0%,13%,0%,65%,74%,0%,32%,0%
CCc1ccc(-c2ccc3c(c2)-c2nn(C)cc2S(=O)(=O)N3C)cc1,23%,0%,9%,0%,0%,0%,0%,0%,0%,0%
COC(=O)c1c(-c2ccccc2)c2cc(C)ccc2c(=O)n1Cc1ccccc1,0%,0%,2%,0%,15%,0%,0%,0%,0%,0%
FC(F)(F)c1ccc(-c2ncn(CCCN3CCOCC3)c2-c2ccncc2)cc1 [SB-217780],0%,40%,0%,1%,4%,0%,0%,0%,4%,0%
CCn1c(-c2ccoc2)nc2cnccc21 [SB-733887],0%,15%,0%,0%,0%,6%,0%,0%,0%,0%
OCCCNc1nccc(-c2c(-c3cccc(C(F)(F)F)c3)nn3cc(C(F)(F)F)ccc23)n1 [GW630813],0%,1%,18%,0%,5%,0%,0%,0%,0%,0%

SMILES,%Inh (PDPK1),%Inh (PFTAIRE2),%Inh (PFTK1),%Inh (PHKG1),%Inh (PHKG2),%Inh (PIK3C2B),%Inh (PIK3C2G),%Inh (PIK3CA),%Inh (PIK3CB),%Inh (PIK3CD)
CCC(=O)c1c(-c2ccccc2)c2cc(Cl)ccc2c(=O)n1Cc1ccc(C(=O)O)cc1,0%,0%,0%,0%,0%,0%,0%,0%,3%,0%
Cl.NS(=O)(=O)c1cccc(Nc2cc(-c3ccc(F)cc3)n[nH]2)c1 [GW824645],0%,24%,9%,0%,0%,0%,0%,11%,0%,0%
O=C(Nc1n[nH]c2nc(-c3ccccc3)c(Br)cc12)C1CC1 [SB-708998],20%,1%,7%,0%,0%,0%,9%,0%,0%,3%
CCCC(=O)Nc1n[nH]c2ncc(-c3cccc4ccccc34)cc12 [SB-642057],0%,23%,39%,0%,2%,7%,0%,13%,0%,0%
Nc1nc(N)c2nc(-c3ccccc3)[nH]c2n1 [SKF-12778],14%,6%,9%,0%,0%,0%,68%,6%,0%,21%
CCC(=O)c1c(-c2ccccc2)c2cc(Cl)ccc2c(=O)n1Cc1cc(S(C)(=O)=O)n(CCC(C)(C)O)n1,0%,0%,12%,18%,0%,41%,52%,32%,26%,36%
COc1ccc(Nc2nccc(N3CCC(NS(=O)(=O)c4ccc(NC(C)=O)cc4)C3)n2)cc1 (stereo not shown) [GSK1379729],9%,17%,20%,18%,0%,7%,6%,4%,0%,27%
CN(C)c1cc(-c2ccc3c(N)n[nH]c3c2)nc(N)n1 [GSK2219329],–,0%,11%,0%,0%,0%,0%,0%,0%,0%
O=c1cc(N2CCOCC2)nc2n(Cc3ccc(F)c(Cl)c3)ccn12 [GSK2297099],0%,62%,14%,0%,0%,31%,0%,11%,96.2%,75%
Cc1cccc(-c2cc(-c3c[nH]nc3-c3ccccn3)ccn2)c1 [GW679395],0%,1%,11%,0%,0%,1%,0%,0%,0%,0%
COc1ccc(-c2cc3c(C)nc(N)nc3n([C@H]3CC[C@H](OCCO)CC3)c2=O)cn1,0%,0%,0%,7%,0%,98.1%,98.1%,100%,100%,96.6%
CCCNC(=O)Nc1ccc(Oc2ncnc3ccn(C)c23)cc1,0%,10%,0%,0%,0%,19%,27%,14%,0%,30%
Cc1cc(Nc2nc(-c3cccc(C)n3)nc3ccccc23)ccn1 [GW872411],0%,0%,10%,0%,0%,0%,0%,0%,0%,0%
Nc1ncnc2c1ncn2-c1cccc(F)c1 [SKF-97560],7%,0%,20%,5%,0%,0%,35%,0%,0%,0%
COc1cc2ncn(-c3cc(OCCCc4ccccc4)c(C(N)=O)s3)c2cc1OC [GSK205189],11%,8%,34%,2%,20%,8%,0%,0%,0%,0%
COc1cc2ncn(-c3cc(OCc4ccncc4)c(C(N)=O)s3)c2cc1OC [GSK336313],0%,27%,16%,0%,0%,0%,0%,1%,0%,0%
O=C(Nc1n[nH]c2nc(-c3ccccc3)c(Cl)cc12)C1CC1 [SB-734909],0%,0%,6%,0%,7%,35%,10%,12%,13%,17%
